Where “and” joins values, the source holds several entries; their conditions need not be identical. Equal values may be shown once. About 4,200 (1.2%) of roughly 360,000 compounds were called active. This is one part of a sample in which actives are shown more often than they occur. Values without a mark were called inactive.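 The calls were made as follows: active = mean replicate inhibition at least 60% with every replicate also reaching 60%; inconclusive = only one of the two criteria is met; inactive = mean below 60% and not all replicates reaching 60%.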

This assay is described as follows: inhibitors of PAX8-driven TPO luciferase reporter, primary screen, RMG-I cells, single concentration (AID 652154).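 Also: luciferase light reporting Pax8 driven TPO promoter activity; plate controls were median of neutral control wells for no effect and mitoxantrone controls for full effect.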 Particulars: SteadyGlo, 24 h, at 12.6 µM, stronger effect = higher value. For orientation: In a reporter assay the amount or activity of a reporter protein is the signal.
For orientation: inhibition means the relative decrease from the control value, in per cent. As for `Cc1ccc(S(=O)(=O)Nc2cccc3c2O[C@H](CN(C)CC2CCCCC2)[C@H](C)CN([C@H](C)CO)C3=O)cc1`, the inhibition is -4.8%.
Consider `CN(C)C(=O)c1ccc(-c2ccc(C3[C@@H]4CN(C(=O)Nc5ccccc5)C[C@H]3N4)cc2)cc1` (stereo not given in full), for which the inhibition was 5.13%.
For the molecule `C[C@@H]1CCCCO[C@H](CN(C)S(C)(=O)=O)[C@@H](C)CN([C@H](C)CO)C(=O)c2cc(NS(=O)(=O)c3ccc(Cl)cc3)ccc2O1`, the inhibition was 7.33%.
On to `C[C@H]1CN([C@@H](C)CO)C(=O)c2c(c3ccccc3n2C)-c2ccccc2CO[C@@H]1CN(C)Cc1ccc2c(c1)OCCN2C`, for which the inhibition is -18%.
Regarding `O=C(C(=O)N1CCC(CNC(=O)c2cccnc2Cl)CC1)c1cccs1`, the inhibition was -11.9%.
`C[C@@H]1CCCCO[C@H](CN(C)C(=O)NC2CCCCC2)[C@H](C)CN([C@H](C)CO)C(=O)c2cc(NS(=O)(=O)c3ccc(Cl)cc3)ccc2O1`: the inhibition is 53.7%.
Regarding `COc1ccc(NC(=O)N(C)C[C@H]2Oc3ccc(NS(=O)(=O)c4ccc(C)cc4)cc3C(=O)N([C@@H](C)CO)C[C@H]2C)cc1`, the inhibition is 2.38%.
As for `Cc1c(C)n(Cc2ccc(Cl)cc2)c2ccc(C(=O)NCCCN3CCOCC3)cc12`, the figure is 15.4%.
As for `C[C@@H]1CN([C@H](C)CO)S(=O)(=O)c2ccc(C#CC3CCCCC3)cc2O[C@H]1CN(C)C(=O)Cc1ccncc1`, the figure is 0.108%; as for `CN1CCCCN2[C@@H](CO)[C@@H](c3ccc(C4=CCCC4)cc3)[C@@H]2C1`, -5.77%; as for `O=C(C1CCCCC1)N1CC2(C1)[C@H](c1ccccc1)[C@@H](CO)N2CCC(F)(F)F`, -17.1%.
Take `O=C(C[C@H]1C[C@@H]2c3cc(NC(=O)c4cccnc4)ccc3O[C@@H]2[C@@H](CO)O1)NCc1ccccc1F`: the inhibition is -5.11%.
Regarding `CCC(=O)N1[C@@H]2c3ccc(-c4ccc(F)cc4)c(=O)n3C[C@H]1[C@H](CO)[C@H]2C(=O)N(C)C`, the inhibition was 7.01%.
As for `COc1ccc(S(=O)(=O)Nc2ccc3c(c2)C(=O)N([C@@H](C)CO)C[C@H](C)[C@H](CN(C)Cc2ccc(C(F)(F)F)cc2)OCCCC[C@@H](C)O3)cc1`, the figure is 94.8% (active); as for `CC(C)C#Cc1ccc([C@H]2[C@@H](CO)N3CCCCN(C(=O)Nc4ccccc4)C[C@H]23)cc1`, 7.15%.
On to `CC=Cc1ccc2n(c1=O)C[C@@H]1[C@@H](CO)[C@H](C(=O)N[C@@H](C)c3ccccc3)[C@H]2N1Cc1ccncc1` (mixture of isomers), for which the inhibition is -0.758%.
For the molecule `CC(C)NC(=O)Nc1ccc2c(c1)C(=O)N([C@H](C)CO)C[C@H](C)[C@@H](CN(C)Cc1ccc(C(F)(F)F)cc1)OCCCC[C@@H](C)O2`, the inhibition is -13.6% and 26.1%.
Regarding `CC(=O)Nc1c2c(nn1-c1cccc(C)c1)CSC2`, the inhibition was 13.4%.
For the molecule `C[C@H]1CCCCO[C@@H](CN(C)Cc2ccncc2)[C@@H](C)CN([C@@H](C)CO)C(=O)c2cc(NC(=O)Nc3ccc(F)cc3)ccc2O1`, the inhibition was -6.76%.
`Cc1cc(C(=O)N/N=C\C(Br)=C\c2ccccc2)c(C)o1`: the inhibition was 63% (active).
In the case of `Cc1ccc(OCC(=O)Nc2ccc(N3CCN(C(=O)c4ccco4)CC3)cc2)c(C)c1`, the inhibition is 7.91%.
As for `O=C(C[C@H]1CC[C@@H](NC(=O)Nc2ccc(C(F)(F)F)cc2)[C@H](CO)O1)NCc1cc(F)cc(F)c1`, the figure is -5.75%; as for `CCOCc1nnc(NC(=O)CCS(=O)(=O)Cc2ccccc2)s1`, 50.3%; as for `Cc1cccc(C)c1NC(=O)CCS(=O)(=O)c1cccc2nsnc12`, 15.3%.
As for `CS(=O)(=O)N1CCc2cc(C(=O)Nc3ccccc3)ccc21`, the figure is -94%; as for `Cc1ccc(C)c(Cn2nnc3c(=O)[nH]c(C(=O)Nc4ccc(F)cc4)nc32)c1`, -3.4%.
As to `O=C(N/N=C\c1cccc(Br)c1)c1ccccc1-n1cccc1`, the inhibition is 24.9%.
As for `Oc1c(Cl)cc(Cl)c(Cl)c1Cc1c(O)c(Cl)cc(Cl)c1Cl`, the figure is 107% (active).
As for `COc1cc(/C=N/NC(=O)c2ccc(N3CCCC3=O)cc2)ccc1O`, the figure is 86.3% (active); as for `C[C@H](NC(=O)C[C@@H]1CC[C@@H](NC(=O)Cc2ccccn2)[C@@H](CO)O1)c1ccccc1`, 26%.
As for `O=C(Cc1ccccc1)N1C[C@@H]2[C@H](c3ccccc31)[C@@H](CO)N2C(=O)C1CCOCC1`, the figure is 10.4%.
In the case of `O=C(CN1C(=O)c2ccccc2S1(=O)=O)N1CCc2ccccc21`, the inhibition is 90.5% (active).
As for `C[C@@H]1CN([C@@H](C)CO)C(=O)c2cc(NC(=O)CCN3CCOCC3)ccc2O[C@H]1CN(C)C(=O)NC1CCCCC1`, the figure is -13.4%; as for `O=C(Nc1ccccc1Cl)/C(Cl)=C(\Cl)S(=O)c1ccccc1` (stereo not given), 111% (active); as for `O=C(Nc1ccccc1F)N1[C@H](CO)[C@H]2c3ccccc3NC[C@H]21`, -4.34%.
Turning to `CCCC#Cc1cnc2c(c1)C(=O)N([C@@H](C)CO)C[C@@H](C)[C@@H](CN(C)C(=O)c1ccccc1)O2`, the inhibition was 8.32%.
As for `C=CCC[C@@H](Cc1ccc(F)cc1)C(=O)OC[C@@H](C)NC(=O)[C@H](CC=C)CC(=O)N(CCO)Cc1ccccc1`, the inhibition was 31.4%.
On to `COc1ccc(OC)c(C2C3=C(N=c4s/c(=C\c5cccc(O)c5)c(=O)n42)c2ccccc2CC3)c1` (stereo not given), for which the inhibition is 64.2% (active).
As for `CN(C(=O)CN1C(=O)S/C(=C\c2ccccc2F)C1=O)C1CCS(=O)(=O)C1` (stereo not given), the figure is 10.3%; as for `COc1ccc(NC(=O)N(C)C[C@@H]2OCCCC[C@@H](C)Oc3ccc(NS(=O)(=O)c4ccc(Cl)cc4)cc3C(=O)N([C@H](C)CO)C[C@H]2C)cc1`, 63.7% (active); as for `C[C@@H]1CN([C@@H](C)CO)C(=O)c2cc(NC(=O)Nc3ccc(C(F)(F)F)cc3)ccc2O[C@@H](C)CCCCO[C@H]1CN(C)C(=O)c1ccccc1`, 84.4% (active).
As for `C[C@@H]1CCCCO[C@H](CN(C)CC2CC2)[C@@H](C)CN([C@H](C)CO)C(=O)c2cc(NC(=O)Nc3ccc(F)cc3)ccc2O1`, the figure is 2.41%; as for `CCCCn1c(O)c(N=NC(=O)Cn2c(C(F)(F)F)nc3ccccc32)c2ccccc21`, 125% (active); as for `C[C@H]1CN([C@@H](C)CO)C(=O)c2cc(NC(=O)Nc3ccccc3)ccc2O[C@H]1CN(C)C(=O)Nc1ccc(F)cc1`, -5.44%.
As for `CN(C)CC(=O)Nc1ccc2c(c1)[C@H]1C[C@@H](CC(=O)NCc3ccccn3)O[C@@H](CO)[C@H]1O2`, the figure is -17.3%.

For the origin of these results see PubChem BioAssay AID652154 (Broad Institute, 2013).
